Source: PubChem BioAssay (National Center for Advancing Translational Sciences (NCATS))
FBPA coupling cs: counter-screen for Giardia aldolase inhibitors: coupling enzyme system; coupling enzyme system counterscreen, AmpLite Red fluorescence; activity change, negative = inhibition, % at 58.2 µM, hits read low; actives 0.67% (n = 290,000); AID 2472; in the data active = activity change below about -30%
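Activity here indicates interference with the coupling reaction, not aldolase inhibition. Compounds at 57.5 uM final met coupling enzymes for 10 min at RT; substrate and AmpLite Red detection followed, with a 525/598 nm fluorescence read after 20 min.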
GALK inh: galactokinase (human) inhibition; actives 0.007% (n = 270,000); Potency, µM (doses to about 57.5 µM), actives largely listed as inhibitors; Purified GALK, Kinase-Glo residual ATP luminescence
Target sequence (P51570 whole entry, looked up): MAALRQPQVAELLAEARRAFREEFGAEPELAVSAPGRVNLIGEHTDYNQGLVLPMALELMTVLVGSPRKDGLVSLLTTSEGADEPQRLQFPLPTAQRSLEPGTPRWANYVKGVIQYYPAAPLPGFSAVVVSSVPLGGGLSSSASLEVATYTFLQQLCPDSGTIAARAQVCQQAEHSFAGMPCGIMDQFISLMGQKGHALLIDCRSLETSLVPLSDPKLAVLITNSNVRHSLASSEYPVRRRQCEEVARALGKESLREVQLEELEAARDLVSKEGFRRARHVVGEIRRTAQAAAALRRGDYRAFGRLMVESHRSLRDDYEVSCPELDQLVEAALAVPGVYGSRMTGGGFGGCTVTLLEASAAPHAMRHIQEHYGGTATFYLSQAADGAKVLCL
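GALK at 5 nM final was combined with compound, 35 uM ATP and 100 uM galactose in HEPES pH8.0 with MgCl2 and DTT. The reaction ran one hour at room temperature before luminescent ATP detection.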
rTrxR1 inhibitor: blocks rat thioredoxin reductase 1 | O89049 | recombinant rTrxR1, NADPH fluorescence consumption, selenite substrate | Potency, µM (highest dose often 114 µM), actives largely listed as inhibitors | actives 1% (n = 390,000); note: nearly all actives have a fitted effect of over 65% in size
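Rat TrxR1 (90 nM in the dispensed reagent) was pre-reduced with 400 uM NADPH for 5 min at room temperature, then incubated with compound for 15 min. After 400 uM selenite was added, NADPH fluorescence (Ex 340/Em 450 nm) was followed for 8 min.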
TrxR1 substrate: is turned over as a substrate by rat TrxR1; O89049; purified TrxR1 substrate turnover, NADPH consumption readout; Potency, µM (top dose mostly 114 µM); actives 0.01% (n = 390,000); note: nearly all actives have a fitted effect of over 50% in size
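Rat TrxR1, dispensed at 90 nM, was prereduced with 400 uM NADPH (final) for 5 min at ~22 deg C, then incubated with compound 15 min before 400 uM selenite. A first-read NADPH fluorescence drop versus no-compound background flagged substrates.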
Gal4-VP16 FLuc: Gal4-VP16 reporter inhibition counter-screen; Potency, µM (highest dose often 53.6 µM), actives largely listed as inhibitors; AID 2546; actives 3.5% (n = 310,000); Drosophila S2 Gal4-VP16 UAS-luciferase, luminescence, 20 h;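 note: Gal4-VP16 expression switched on by copper sulfate through the metallothionein promoter; nearly all actives have a fitted effect of over 50% in size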
RORg inh: ROR gamma (mouse) transcription inhibition. AID 2551. actives 5.4% (n = 310,000). Potency, µM (top dose mostly 53.6 µM), hits mostly inhibitors. Drosophila S2 Gal4-RORgamma UAS-luciferase reporter, 20 h. P51450; note: nearly all actives have a fitted effect of over 60% in size
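In this cell-based reporter format, copper sulfate (700 uM final) drives Gal4–ROR gamma fusion expression from a metallothionein promoter in Drosophila Schneider cells; compounds preincubated 1 hr, reporter read after 20 hr at ambient temperature.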
A number is an active result; – = inactive; ? = inconclusive; · = not tested or not shown; [ ] = another dose, or the depositor's remark. An excerpt weighted towards active compounds, which were near 5.9% of everything screened. Unless noted, calls come from the whole dose curve; as a rule, active = well fitted curve in the direction sought with a large enough effect; inconclusive = small, poorly fitted or top-dose-only effect, or another doubt; inactive = no such curve, though single readings can be large; an effect the other way counts as inactive or inconclusive.

SMILES | FBPA coupling cs | GALK inh | rTrxR1 inhibitor | TrxR1 substrate | Gal4-VP16 FLuc | RORg inh
NC(=S)NNc1cccc2cccnc12 | -36.4 | – | – | – | – | –
CCN(CC)C(=O)CC(c1ccccc1)c1ccco1 (stereo not drawn) | – | – | ? | – | – | –
CCCNC(=S)NC1CCCC1 | – | – | – | – | ? | 11µM
Cc1oc2cc3oc(=O)c(CCC(=O)NCc4ccccn4)c(C)c3cc2c1C | – | · | – | – | ? | 6.3µM
CNc1ncnc2ccc(-c3ccccc3OC)cc12 | – | · | · | · | – | –
CCN(CC)CCn1c(=S)[nH]c2ccc(Br)cc2c1=O | – | – | – | – | 12.6µM | 11.2µM
COc1ccc(N2CCC(CNC(=S)Nc3cccc(C)c3)C2)cc1 (stereo not drawn) | – | – | – | – | 5µM | 4µM
Cc1cccc(Sc2ccc([N+](=O)[O-])cc2[N+](=O)[O-])n1 | – | – | – | – | – | –
COc1ccc(-c2nnc(NC(=O)C3=COCCO3)o2)cc1 | – | – | – | – | 2.8µM | 3.5µM
CCOC(=O)C1(Cc2ccccc2)CCN(Cc2cc(=O)c3ccccc3[nH]2)CC1 | – | – | – | – | – | –
O=C(CCCOc1ccc(Cl)cc1Cl)Nc1ccccn1 | – | – | – | – | – | –
O=C(CCCCn1c(=O)c2ccccc2n(Cc2ccc(F)cc2Cl)c1=O)NCCc1ccc(Cl)cc1 | · | · | – | – | · | ·
Cn1c(N)c(C(C[N+](=O)[O-])c2c(F)cccc2Cl)c(=O)n(C)c1=O (stereo not drawn) | – | – | – | – | ? | ?
Cc1cccc(C)c1N=C1NN=C(c2ccccc2F)CS1 | – | – | – | – | 10µM | 7.9µM
COc1cc(OC)cc(C(=O)OCC(=O)c2cc(C)n(CC3CCCO3)c2C)c1 (stereo not drawn) | · | · | – | – | · | ·
Cc1ccccc1NC(=O)CSc1nc2ccccc2o1 | – | – | – | – | – | ?
Cc1ccc(C(C)C)c(OCc2ccc(C(=O)N/N=C/c3ccc(O)c(O)c3)cc2)c1 | – | – | – | – | 35.5µM | ?
O=[N+]([O-])c1ccc2nc(NS(=O)(=O)c3ccccc3[N+](=O)[O-])sc2c1 | – | – | – | – | – | –
O=C(NC1CCCC1)C(c1cccs1)N(Cc1ccco1)C(=O)Cn1nnc(-c2cccs2)n1 (stereo not drawn) | – | – | – | – | –[0.365 µM] | –
C=CCn1c(CNc2ccccc2)nnc1SCC(=O)N/N=C/c1ccccc1O | – | – | – | – | 16µM | 10µM
CCC(C)Sc1nc2ccccc2n1CC(=O)O (stereo not drawn) | – | – | – | – | – | 13µM
CCn1nnc(NC(=S)NC(=O)c2ccc(-c3cccc(Cl)c3)o2)n1 | – | – | ? | – | 2.8µM | 0.28µM
COc1cccc(N2CC(C(=O)Nc3nnc(SCC(=O)N4CCOCC4)s3)CC2=O)c1 (stereo not drawn) | – | – | – | – | – | –
Nc1cc2c(cc1Cl)-c1ccccc1C2=NO | · | · | – | – | · | ·
O=C(NCc1ccccc1)c1nc(S(=O)(=O)Cc2ccc(F)cc2)ncc1Cl | · | · | 3.5µM | – | · | ·
SMILES | FBPA coupling cs | GALK inh | rTrxR1 inhibitor | TrxR1 substrate | Gal4-VP16 FLuc | RORg inh
NC(=O)C1CCN(C(=O)CCNS(=O)(=O)c2cc(Br)cnc2N)CC1 | – | – | – | – | – | –
COc1ccccc1/C=C1\C=Cc2ccccc21 | · | · | 22µM | – | · | ·
c1cc(CNCCN2CCNCC2)ccn1 | · | · | – | – | · | ·
CCOC(=O)c1cnc(-n2nc(C)cc2C)nc1N1CCOCC1 | – | – | – | – | 11µM | –
COc1ccc(S(=O)(=O)NC2CCSc3ccccc32)cc1NC(C)=O (stereo not drawn) | – | – | – | – | – | –
N=c1oc2cc(O)ccc2cc1C(=O)Nc1ccc(Br)cc1 | – | – | – | – | 1.8µM | 1.8µM
Oc1ccc(Cl)cc1-c1cc(-c2cccc(Br)c2)n[nH]1 | – | – | – | – | 0.891µM | ?
Cc1c(C(=O)N2CCOCC2)sc(NC(=O)CCl)c1C#N | – | – | ? | – | ? | 13µM
CCCn1c(NC(=O)c2ccc(Cl)c(S(=O)(=O)N3CCCC3)c2)nc2ccccc21 | – | – | – | – | 3.5µM | 1.6µM
Cn1ccnc1C(O)c1cc(C(C)(C)C)c(O)c(C(C)(C)C)c1 (stereo not drawn) | – | – | 32µM | – | ? | 10µM
Cc1ccc(N/N=C(\C#N)C(N)=S)cc1C | – | – | – | – | ? | 2.8µM
COc1ccccc1CNC(=O)CCCn1nc(C)c2c(C)n(-c3ccc(C)cc3)nc2c1=O | – | – | – | – | – | –
CC(=O)c1cccc(NC(=S)NCCc2ccc(Cl)cc2)c1 | – | – | – | – | ? | 13µM
CC1CCC(C(C)(C)O)CC2=C1CCC2C (stereo not drawn) | – | · | · | · | – | –
CC(=O)c1ccc(N2CCN(C(=S)Nc3cccc(F)c3)CC2)cc1 | – | – | – | – | – | 14µM
CN(C(=O)CC1C(=O)NCCN1Cc1ccccc1C(F)(F)F)C1CCOCC1 (stereo not drawn) | · | – | – | – | – | –
O=S(=O)(c1ccc(N2CCCC2)cc1)C(F)(F)F | – | – | – | – | 5.62µM | ?
CCC(=O)Nc1cccc(C(=O)/C=C/c2cccs2)c1 | – | – | – | – | ? | ?
CC(C)CN1CCC2(CC1)CCN(C(=O)c1ccncc1)CC2 | – | · | · | · | – | –
Cc1ccc(C(C[N+](=O)[O-])c2c(C)[nH]n(-c3ccccc3)c2=O)cc1 (stereo not drawn) | -32 | – | ? | – | ? | ?
S=C(NCc1ccco1)NC1CCCc2ccccc21 (stereo not drawn) | – | – | – | – | 13µM | 4.5µM
Cc1cc(NC(=O)c2ccccc2)n(-c2nc3ccccc3[nH]2)n1 | – | – | – | – | 2.8µM | 1µM
Cc1ccc([N+](=O)[O-])cc1NC(=S)NCCc1ccccc1 | · | – | – | – | ? | 13µM
Cc1nnc(SCC(=O)Nc2sccc2C(N)=O)n1Cc1ccccc1 | – | – | – | – | – | 4.5µM
Cc1ccc(-c2cnc3n2CCCCC3)cc1 | – | – | – | – | – | 3.5µM
COc1ccccc1CNC(=O)COc1cc(=O)n(C)c2ccccc12 | · | · | – | – | · | ·
NC(=O)C1CCN(C(=S)c2ccc(-c3ccc(Br)cc3)o2)CC1 | -33 | – | – | – | – | –
Nc1c(C=C2C=CC(=O)C=C2)c(=O)nc2snc(SCc3ccccc3)n12 | – | – | – | – | – | ?
CCC1C(=O)NCCN1C(=O)c1cc(COc2cc(C)ccc2C)on1 (stereo not drawn) | – | – | – | – | – | –
CCCn1c(COc2ccccc2)nc2ccccc21 | – | · | – | – | – | 13µM
